This is an account of results in ChEMBL document CHEMBL1961873, “Compounds: GSK PKIS; Assays: Nanosyn kinase panel” (2012).

The target in test [1] is T1, Tyrosine-protein kinase receptor TYRO3 (Homo sapiens) (UniProt Q06418).
T1 sequence (whole entry): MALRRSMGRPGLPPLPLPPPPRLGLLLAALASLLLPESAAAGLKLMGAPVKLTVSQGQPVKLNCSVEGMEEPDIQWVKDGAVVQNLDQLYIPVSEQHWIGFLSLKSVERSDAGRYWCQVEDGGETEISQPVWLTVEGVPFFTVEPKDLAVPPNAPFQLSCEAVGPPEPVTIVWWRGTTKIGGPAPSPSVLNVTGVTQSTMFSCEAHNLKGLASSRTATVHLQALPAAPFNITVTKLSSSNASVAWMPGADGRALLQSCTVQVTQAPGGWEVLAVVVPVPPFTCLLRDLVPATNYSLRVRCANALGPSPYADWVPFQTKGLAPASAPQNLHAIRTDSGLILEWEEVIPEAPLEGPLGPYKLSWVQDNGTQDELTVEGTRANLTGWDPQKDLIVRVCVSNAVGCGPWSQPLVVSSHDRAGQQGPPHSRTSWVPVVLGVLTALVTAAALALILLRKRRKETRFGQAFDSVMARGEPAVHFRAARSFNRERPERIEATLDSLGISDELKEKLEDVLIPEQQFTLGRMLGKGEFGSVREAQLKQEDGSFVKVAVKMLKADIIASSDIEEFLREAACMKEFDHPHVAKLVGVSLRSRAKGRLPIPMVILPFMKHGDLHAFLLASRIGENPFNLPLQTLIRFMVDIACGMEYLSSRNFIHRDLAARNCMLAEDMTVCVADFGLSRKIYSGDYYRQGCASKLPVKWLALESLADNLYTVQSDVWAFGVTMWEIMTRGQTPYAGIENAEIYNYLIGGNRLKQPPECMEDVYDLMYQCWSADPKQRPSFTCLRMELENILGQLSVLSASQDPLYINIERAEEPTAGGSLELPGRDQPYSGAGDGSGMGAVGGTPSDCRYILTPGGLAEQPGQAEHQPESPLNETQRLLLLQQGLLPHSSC
The note with it: at 1 µM.

Test [2] addresses Tyrosine-protein kinase Yes (Homo sapiens) (UniProt P07947). The note with it: at 0.1 µM.
The target is the same in test [3]. Conditions: at 1 µM.
Test [4] concerns the target T2, Tyrosine-protein kinase ZAP-70 (Homo sapiens) (UniProt P43403).
T2 sequence (whole entry): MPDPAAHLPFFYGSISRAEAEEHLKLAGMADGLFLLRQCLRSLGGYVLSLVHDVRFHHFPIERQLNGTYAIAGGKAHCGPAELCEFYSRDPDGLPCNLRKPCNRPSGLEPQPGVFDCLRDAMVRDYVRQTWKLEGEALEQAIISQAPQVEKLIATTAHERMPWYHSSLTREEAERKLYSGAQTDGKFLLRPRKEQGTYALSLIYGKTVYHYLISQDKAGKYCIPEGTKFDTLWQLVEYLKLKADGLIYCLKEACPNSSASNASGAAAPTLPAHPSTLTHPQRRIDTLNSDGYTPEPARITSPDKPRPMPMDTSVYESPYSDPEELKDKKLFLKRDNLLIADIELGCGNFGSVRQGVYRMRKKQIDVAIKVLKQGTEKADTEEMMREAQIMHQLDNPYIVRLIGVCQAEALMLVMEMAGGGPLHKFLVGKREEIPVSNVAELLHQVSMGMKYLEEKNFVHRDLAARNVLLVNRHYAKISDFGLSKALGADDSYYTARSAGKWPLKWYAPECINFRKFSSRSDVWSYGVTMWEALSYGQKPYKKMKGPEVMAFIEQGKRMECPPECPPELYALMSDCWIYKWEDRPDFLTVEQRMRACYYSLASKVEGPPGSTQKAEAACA
Conditions: at 0.1 µM.

The target of test [5] is T2, Tyrosine-protein kinase ZAP-70 (Homo sapiens). Conditions: at 1 µM.
Test [6] concerns the target Serine/threonine-protein kinase B-raf (Homo sapiens) (UniProt P15056). Conditions: at 0.1 µM.
The target is the same in test [7]. The note with it: at 1 µM.
Test [8] has as its system Serine/threonine-protein kinase B-raf (Homo sapiens), P15056 [V600E]. The note with it: at 0.1 µM.
The test system is the same in test [9]. Conditions: at 1 µM.
The target of test [10] is RAF proto-oncogene serine/threonine-protein kinase (Homo sapiens) (UniProt P04049). The note with it: at 0.1 µM.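 Note: values are mean CRAF kinase inhibition from profiling of the GSK Published Kinase Inhibitor Set.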
Chain of RAF proto-oncogene serine/threonine-protein kinase (Homo sapiens) (P04049 whole entry): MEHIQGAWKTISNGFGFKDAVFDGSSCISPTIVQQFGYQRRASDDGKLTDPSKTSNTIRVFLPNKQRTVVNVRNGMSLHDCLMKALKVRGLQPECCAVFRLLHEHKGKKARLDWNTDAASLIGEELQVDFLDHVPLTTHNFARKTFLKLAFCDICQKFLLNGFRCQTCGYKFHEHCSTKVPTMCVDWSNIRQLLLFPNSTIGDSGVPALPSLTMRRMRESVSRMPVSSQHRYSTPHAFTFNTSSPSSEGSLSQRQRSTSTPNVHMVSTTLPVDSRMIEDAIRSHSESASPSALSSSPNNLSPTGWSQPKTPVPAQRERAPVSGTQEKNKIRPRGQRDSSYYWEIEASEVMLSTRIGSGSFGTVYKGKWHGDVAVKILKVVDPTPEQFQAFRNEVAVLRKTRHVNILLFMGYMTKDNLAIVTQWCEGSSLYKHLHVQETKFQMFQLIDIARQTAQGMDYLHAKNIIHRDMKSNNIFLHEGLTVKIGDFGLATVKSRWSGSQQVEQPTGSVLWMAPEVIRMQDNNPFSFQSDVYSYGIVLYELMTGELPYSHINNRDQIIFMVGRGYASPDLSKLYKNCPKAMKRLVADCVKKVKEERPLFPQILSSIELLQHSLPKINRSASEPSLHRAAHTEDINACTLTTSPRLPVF

Each structure is given as a SMILES string.

Chain of Tyrosine-protein kinase Yes (Homo sapiens) (P07947 2-543 limits assumed): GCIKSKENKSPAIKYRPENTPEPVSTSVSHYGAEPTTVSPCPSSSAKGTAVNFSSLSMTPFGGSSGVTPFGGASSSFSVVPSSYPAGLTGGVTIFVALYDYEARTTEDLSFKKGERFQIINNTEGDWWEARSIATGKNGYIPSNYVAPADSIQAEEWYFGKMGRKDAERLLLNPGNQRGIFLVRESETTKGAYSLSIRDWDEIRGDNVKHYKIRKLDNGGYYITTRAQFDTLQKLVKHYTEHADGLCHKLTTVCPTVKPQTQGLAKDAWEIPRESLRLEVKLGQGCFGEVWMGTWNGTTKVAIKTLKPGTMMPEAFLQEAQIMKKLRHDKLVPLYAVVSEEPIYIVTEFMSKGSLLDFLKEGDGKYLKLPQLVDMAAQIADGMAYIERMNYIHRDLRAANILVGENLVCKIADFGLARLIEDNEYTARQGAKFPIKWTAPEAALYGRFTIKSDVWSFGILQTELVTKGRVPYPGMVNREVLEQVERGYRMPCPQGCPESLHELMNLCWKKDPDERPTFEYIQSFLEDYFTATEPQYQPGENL
Chain of Serine/threonine-protein kinase B-raf (Homo sapiens), P15056 [V600E] (P15056 whole entry V600E): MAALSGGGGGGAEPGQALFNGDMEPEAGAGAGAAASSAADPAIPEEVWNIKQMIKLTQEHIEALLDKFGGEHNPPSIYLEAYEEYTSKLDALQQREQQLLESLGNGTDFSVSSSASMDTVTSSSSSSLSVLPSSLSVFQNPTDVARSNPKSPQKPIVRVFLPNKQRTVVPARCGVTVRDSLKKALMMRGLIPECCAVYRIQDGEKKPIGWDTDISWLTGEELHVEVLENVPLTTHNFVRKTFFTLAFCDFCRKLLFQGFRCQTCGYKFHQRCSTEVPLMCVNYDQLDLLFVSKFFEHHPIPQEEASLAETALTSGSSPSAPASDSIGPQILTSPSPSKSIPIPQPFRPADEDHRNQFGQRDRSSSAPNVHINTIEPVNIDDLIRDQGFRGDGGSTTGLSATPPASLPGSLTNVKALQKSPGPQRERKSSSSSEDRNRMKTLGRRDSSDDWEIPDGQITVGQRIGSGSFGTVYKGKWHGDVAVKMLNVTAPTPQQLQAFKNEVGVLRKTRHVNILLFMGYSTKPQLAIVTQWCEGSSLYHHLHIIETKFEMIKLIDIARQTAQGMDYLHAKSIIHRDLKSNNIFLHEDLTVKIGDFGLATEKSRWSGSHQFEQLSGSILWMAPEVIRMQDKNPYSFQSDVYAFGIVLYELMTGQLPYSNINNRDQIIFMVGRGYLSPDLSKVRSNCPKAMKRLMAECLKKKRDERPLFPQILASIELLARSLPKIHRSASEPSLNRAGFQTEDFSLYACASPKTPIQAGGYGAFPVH
Chain of Serine/threonine-protein kinase B-raf (Homo sapiens) (P15056 whole entry): as the sequence (P15056 whole entry V600E) above, with E600V counted along it

The term inhibition denotes the relative decrease from the control value, in per cent. For the molecule `NS(=O)(=O)c1ccc(-c2cc3ccncc3cc2OCc2ccccc2)cc1`, the inhibition in [1] was 4.23%; in test [2], 3.11%; in test [3], 3.16%; in test [4] it was 0.37%; in test [5], -0.77%; in test [6], 4.65%. Also, the inhibition in test [7] worked out at 6.35%; in [8], 5.61%; in test [9], 4.49%; in test [10], 2.9%.
On to `N#Cc1cccc(Nc2nccc(-c3cnn4ncccc34)n2)c1`, for which the inhibition in test [1] turned out to be 47.8%; in test [2], 5.64%; in test [3], 37%; in test [4], 3.19%; in test [5], 13.3%; in [6] it was 19.5%. Further, the inhibition in [7] is 65.2%; in test [8], 18.8%; in [9], 65%; in test [10] it was -0.47%.
As to `CCOc1nccc2c1nc(-c1nonc1N)n2CC`, the inhibition in test [1] worked out at 5.64%; in test [2], 2.27%; in [3], 6.31%; in test [4], 2.73%; in test [5], 1.9%; in [6], 2.88%. For the same molecule, the inhibition in test [7] is 2.64%; in test [8], 3.44%; in test [9] it was 2.45%; in test [10], -1.34%.
`Cc1nc(-c2ccccc2)n2nc(NCCCN3CCOCC3)ncc12`: the inhibition stood at 2.63% in test [1]; 0.53% in test [2]; 6.58% in test [3]; 0.35% in test [4]; 0.63% in test [5]; 3.54% in test [6]. Further, the inhibition in [7] was 7.13%; in test [8], 4.13%; in [9], 4.57%; in test [10], 8.88%.
`O=C1Nc2ccc(-c3cccnc3)cc2C1=Cc1cc(Br)c(O)c(Br)c1`: the inhibition in [1] was 9.95%; in [2] it was 2.64%; in test [3], 5.79%; in [5], -8.3%; in test [6], 8.77%; in test [7] it was 18.3%. Further, the inhibition in [8] was 8.84%; in test [9] it was 18.1%; in [10], -2.68%.
Regarding `NC(=O)c1sc(-n2cnc3ccccc32)cc1OCc1ccccc1Br`, the inhibition in test [1] was 1.89%; in [2], 2.41%; in test [3] it was 7.85%; in test [4] it was -2.78%; in test [5], -2.62%; in test [6], 5.54%. For the same molecule, the inhibition in test [7] was found to be 6.15%; in [8], 4.91%; in test [9] it was 3.77%; in test [10], 3.4%.
Consider `COc1cc2ncnc(Nc3ccc4c(cnn4Cc4ccccc4)c3)c2cc1OC`, for which the inhibition is 12.6% in [1]; 39.4% in [2]; 79.9% in test [3]; -3.74% in [4]; 2.96% in [5]; 3.75% in [6]. Further, the inhibition is 3.3% in test [7], 2.5% in test [8], 1.8% in test [9] and 0.11% in test [10].
For the molecule `NS(=O)(=O)c1cccc(Nc2cc(-c3ccc(F)cc3)n[nH]2)c1`, the inhibition in [1] was found to be 19.7%; in test [2], 2.67%; in test [3] it was 12.1%; in test [4] it was 1.39%; in test [5] it was 2.54%; in test [6], 5.14%. The inhibition in [7] is 4.96%; in [8], 3.81%; in [9], 5.31%; in test [10], 0.49%.
On to `Cc1ccc(Nc2ccnc(Nc3cccc(C(N)=O)c3)n2)cc1O`, for which the inhibition was 55% in test [1]; 33.5% in test [2]; 78.5% in test [3]; -1.9% in [4]; 6.83% in [5]; 6.53% in test [6]. In addition, the inhibition is 10.4% in [7], 5.95% in test [8], 8.26% in test [9] and 6.98% in test [10].
`Cc1cc(O)cc(C)c1/C=C/c1cncc(C(=O)N(C)C)c1`: the inhibition worked out at 2.81% in test [1]; 0.44% in [2]; 1.22% in test [3]; 1.81% in [4]; 2.36% in [5]; 3.04% in test [6]. Besides, the inhibition stood at 3.56% in test [7], 4.11% in [8], 3.14% in test [9] and 6.23% in test [10].
`O=C(Nc1ccc(Oc2ccc3[nH]c(NC(=O)c4ccco4)nc3c2)cc1)Nc1cc(C(F)(F)F)ccc1F`: the inhibition in test [1] was 37.4%; in test [2], 0.93%; in test [3], 21.9%; in test [5], -9.02%; in test [6], 4.64%; in [7] it was 60.7%. Also, the inhibition in [8] was 3.75%; in test [9] it was 72.5%; in test [10] it was -0.98%.
On to `COc1cc2ncnc(Nc3ccc(C)c(O)c3)c2cc1OC`, for which the inhibition in test [1] worked out at 34.5%; in test [2], 8.25%; in [3], 42%; in test [4], 3.61%; in test [5], 1.79%; in test [6], 8.83%. The inhibition was determined as 10% in test [7], 7.72% in test [8], 9.15% in test [9] and 1.3% in [10].
With `c1ccc(Nc2ncc(-c3ccccc3)o2)cc1`, the inhibition in test [1] is 6.84%; in [2], 2.4%; in test [3], 6.64%; in test [4], -1.32%; in test [5], 1.41%; in test [6] it was 5.93%. The inhibition was found to be 7.7% in [7], 5.02% in test [8], 4.39% in test [9] and 2.39% in test [10].
As for `Cc1ccc2c(c1)/C(=N/Nc1ccc(S(N)(=O)=O)cc1)C(=O)N2`, the inhibition is 0.35% in test [1]; -0.04% in test [2]; 5.49% in [3]; 1.31% in test [4]; 1.47% in [5]; 0.51% in test [6]. Also, the inhibition in [7] is 3.31%; in test [8], 0.4%; in test [9], 3.37%; in [10], 0.26%.
Turning to `[O-][S+]1CCN(Cc2ccc(-c3ccc4ncnc(Nc5ccc(OCc6ccccc6)c(Cl)c5)c4c3)o2)CC1`, the inhibition in [1] was 2.86%; in test [2] it was 6.47%; in [3], 39.1%; in test [4] it was -3.44%; in [5], 1.8%; in [6] it was 3.08%. For the same molecule, the inhibition in [7] was 3.86%; in [8], 2.34%; in test [9] it was 3.29%; in test [10], -1.87%.
Take `COc1cccc(-n2ncc3c(N/N=C/c4ccc(C)cc4)ncnc32)c1`: the inhibition in [1] came out at 4.49%; in [2], 4.03%; in test [3], 13.8%; in test [4] it was 3.63%; in test [5] it was 11%; in [6] it was 7.21%. For the same molecule, the inhibition in test [7] turned out to be 11.2%; in test [8], 4.78%; in test [9], 6.08%; in test [10] it was 7.72%.
For `Cc1cc(-c2ccccn2)cc(C)c1/C=C/c1cncc(-c2nn[nH]n2)c1`, the inhibition was 0.93% in test [1]; 1.13% in test [2]; 11.4% in [3]; 3.62% in [4]; -2.29% in [5]; 5.62% in test [6]. Also, the inhibition was determined as 12.4% in [7], 4.7% in test [8], 5.23% in test [9] and 1.48% in test [10].
